Assay [1] can be described thus: inhibitors of CD8+ T cell-vesicle binding, pilot screen, LFA-1/ICAM-1 modulator project, MLPCN validation set, flow cytometry (AID 2523;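 active = response below a set limit, under 55% cells CD8-positive and vesicle-bound, and CD8 cells' 90th-percentile brightness under 279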;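 for vesicle binding response: mean PE anti-B7-1 fluorescence of CD8+ cells relative to row control; 100% = QL9-loaded vesicles with DMSO vehicle in the same plate row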). As to conditions: 2C mouse CD8+ T cells, at 7 µM, stronger effect = lower value; double positive events: measured here: CD8+/vesicle+ event percentage. (In general: A flow cytometer gives signals particle by particle.)
Assay [2] addresses Integrin beta-1 (Homo sapiens) + Integrin alpha-4 (Homo sapiens) (UniProt P13612+P05556). The assay can be described thus: inhibition of HUTS-21 binding to VLA-4, pilot screen, VLA-4 allosteric modulator project, U937 cells, HUTS-21 mAb, flow cytometry, validation set (AID 2674;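 active = inhibition above 50%, about 3 SD of the validation set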;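 note: antibody binding induced by the VLA-4 ligand LDV present at three times its Kd; 0% = LDV ligand with antibody and no compound and 100% = antibody without LDV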). As to conditions: HUTS-21 LIBS mAb binding, at 6.7 µM, stronger effect = higher value, binding induced by LDV ligand.

The nature of assay [3]: superoxide lowering in aged yeast cells, pilot screen, validation compound set (AID 2706;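 active = superoxide response below 65% of plate, a cut near 3 SD across the whole screen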;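 note: yeast exposed to compound for one week at 30 degrees C before staining; 100% = mean of all compound wells on the same plate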). As to conditions: S. cerevisiae aging, superoxide DHE fluorescence; at 10 µM, stronger effect = lower value.
In assay [4] the target is Beta-adrenergic receptor kinase 1 (Homo sapiens) (UniProt P25098). As to the kind of experiment: GRK2 binders displacing RNA aptamer, biochemical, validation, human GRK2, bead flow cytometry (AID 488806;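 active = aptamer binding inhibition above 30%, about 3 SD of noise from non-fluorescent compounds; inactive = inhibition at or below 30%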). As to conditions: bead-bound GRK2, FAM-aptamer displacement, at 10 µM, stronger effect = higher value.
Sequence of Beta-adrenergic receptor kinase 1 (Homo sapiens) (P25098 whole entry, looked up): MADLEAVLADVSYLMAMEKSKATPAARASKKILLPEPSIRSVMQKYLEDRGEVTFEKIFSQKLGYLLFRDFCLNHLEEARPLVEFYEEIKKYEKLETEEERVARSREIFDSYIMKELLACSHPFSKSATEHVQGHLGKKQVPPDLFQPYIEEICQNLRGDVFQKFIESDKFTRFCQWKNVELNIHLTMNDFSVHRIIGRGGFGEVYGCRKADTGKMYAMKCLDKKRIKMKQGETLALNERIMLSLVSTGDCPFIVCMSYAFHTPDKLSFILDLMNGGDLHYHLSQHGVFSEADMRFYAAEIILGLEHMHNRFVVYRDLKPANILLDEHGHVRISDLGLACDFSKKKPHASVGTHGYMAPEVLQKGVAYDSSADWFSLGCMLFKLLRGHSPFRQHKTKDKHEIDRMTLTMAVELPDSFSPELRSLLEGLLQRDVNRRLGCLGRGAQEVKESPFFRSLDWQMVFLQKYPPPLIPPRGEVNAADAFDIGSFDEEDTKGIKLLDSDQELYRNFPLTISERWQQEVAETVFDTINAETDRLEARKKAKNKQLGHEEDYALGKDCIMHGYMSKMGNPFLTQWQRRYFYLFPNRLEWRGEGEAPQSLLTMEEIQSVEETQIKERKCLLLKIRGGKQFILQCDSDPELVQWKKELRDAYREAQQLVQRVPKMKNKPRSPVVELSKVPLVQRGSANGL
The target in assay [5] is Beta-2 adrenergic receptor (Homo sapiens) (UniProt P07550). The assay can be described thus: beta2AR agonists driving receptor internalization, pilot screen, cell-based, FAP fluorogen, flow cytometry, validation set (AID 504459;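 active = percent response above 42, roughly 3 SD of non-fluorescent test compounds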;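 note: agonist-driven loss of surface beta2AR via internalization measured by FAP dye flow cytometry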). As to conditions: Am2.2-beta2AR cells, FAP surface receptor flow cytometry; at 10 µM; stronger effect = higher value.
Sequence of Beta-2 adrenergic receptor (Homo sapiens) (P07550 whole entry, looked up): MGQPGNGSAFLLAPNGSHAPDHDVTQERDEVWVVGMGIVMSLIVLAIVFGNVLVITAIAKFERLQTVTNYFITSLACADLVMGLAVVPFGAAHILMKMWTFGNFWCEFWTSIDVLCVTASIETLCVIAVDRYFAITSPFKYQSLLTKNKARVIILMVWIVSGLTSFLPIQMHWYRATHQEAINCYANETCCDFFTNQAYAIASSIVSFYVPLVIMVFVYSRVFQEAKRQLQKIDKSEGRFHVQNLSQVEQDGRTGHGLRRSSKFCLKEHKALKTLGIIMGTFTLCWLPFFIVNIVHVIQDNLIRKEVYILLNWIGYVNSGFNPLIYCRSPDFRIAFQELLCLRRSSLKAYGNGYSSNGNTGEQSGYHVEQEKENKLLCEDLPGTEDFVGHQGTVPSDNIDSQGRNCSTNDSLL
For assay [6], the target named is AP-2 complex subunit beta (Homo sapiens) (UniProt P63010). As to the kind of experiment: inhibitors of arrestin peptide binding to AP2, pilot screen, biochemical, validation set, GST-AP2 beads, flow cytometry (AID 504541;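 active = inhibition above 54%, about 3 SD of non-fluorescent compounds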;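 note: AP2 carries R879A mutation and is captured from E. coli lysate; bead-bound FITC arrestin peptide fluorescence measuring arrestin peptide binding to AP2; 0% = DMSO wells and 100% = excess unlabeled arrestin peptide control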). The settings on record: FITC arrestin peptide, at 10 µM, stronger effect = higher value, AP2 beta2 appendage fragment, R879A mutant.
Sequence of AP-2 complex subunit beta (Homo sapiens) (P63010 whole entry, looked up, the tested form may be a part, one chain of several): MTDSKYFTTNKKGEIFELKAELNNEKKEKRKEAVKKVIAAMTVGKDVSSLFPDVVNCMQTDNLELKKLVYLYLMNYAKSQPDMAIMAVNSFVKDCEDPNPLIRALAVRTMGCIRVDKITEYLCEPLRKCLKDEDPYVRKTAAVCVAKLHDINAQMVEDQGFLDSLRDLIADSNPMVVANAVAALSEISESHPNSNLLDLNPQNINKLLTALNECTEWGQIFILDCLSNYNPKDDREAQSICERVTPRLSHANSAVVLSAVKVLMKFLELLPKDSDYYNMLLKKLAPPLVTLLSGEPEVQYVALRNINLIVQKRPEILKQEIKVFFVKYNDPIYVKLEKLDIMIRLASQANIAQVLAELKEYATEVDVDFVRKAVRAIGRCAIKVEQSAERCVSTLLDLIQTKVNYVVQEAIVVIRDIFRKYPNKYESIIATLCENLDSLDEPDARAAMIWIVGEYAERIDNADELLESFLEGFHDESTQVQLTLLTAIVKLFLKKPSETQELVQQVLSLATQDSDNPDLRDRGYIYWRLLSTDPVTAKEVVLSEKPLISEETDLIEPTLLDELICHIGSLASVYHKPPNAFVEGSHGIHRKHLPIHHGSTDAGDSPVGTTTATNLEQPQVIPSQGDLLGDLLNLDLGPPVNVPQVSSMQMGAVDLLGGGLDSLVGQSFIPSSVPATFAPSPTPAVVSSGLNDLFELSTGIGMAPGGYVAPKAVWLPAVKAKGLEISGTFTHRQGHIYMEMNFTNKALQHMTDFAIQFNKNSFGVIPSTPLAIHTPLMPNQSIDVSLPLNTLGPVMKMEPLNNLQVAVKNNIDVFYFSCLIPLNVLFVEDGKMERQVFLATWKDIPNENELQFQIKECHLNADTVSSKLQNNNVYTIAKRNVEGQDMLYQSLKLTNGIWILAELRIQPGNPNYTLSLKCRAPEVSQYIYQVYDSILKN
The nature of assay [7]: yeast V-ATPase proton transport modulators, S. cerevisiae, pHLuorin, HTS validation (AID 504600; in the data active = response above about 15%;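 note: plate controls were DMSO for no effect and reference compound for full effect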). The settings on record: S. cerevisiae pHLuorin cytosolic pH, at 10 µM, stronger effect = higher value.
The test system of assay [8] is anti-desmoglein-3 scFv antibody binding to human DSG3. The assay can be described thus: inhibitors of anti-DSG3 scFv binding to DSG3, pilot screen, biochemical, validation compound set, bead-based, flow cytometry (AID 588368;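 active = binding below the plate cutoff, the plate median minus 3 SD, with a reading above zero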;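 note: signal is the median channel fluorescence of bead-bound GFP antibody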). The settings on record: Protein G beads, DSG3-Fc, scFv-GFP binding, at 10 µM, stronger effect = lower value.
Assay [9] is described as follows: inhibitors of fungal efflux pumps CDR1, CDR2, MDR1, pilot screen, validation compound set, multiplex, phenotypic (AID 588506;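 active = efflux inhibition above 0.42, the validation set average plus 4 SD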;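 note: Nile Red retained in cells so higher fluorescence means more efflux inhibition; 0 = negative control wells and 1 = enniatin B 25 µM full block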). The settings on record: S. cerevisiae pump-expressing triplex, Nile Red efflux flow cytometry; at 10 µM; stronger effect = higher value; the pumps come from Candida albicans.
The target of assay [10] is ATP-binding cassette sub-family B member 6 (Homo sapiens) (UniProt Q9NP58). The assay can be described thus: ABCB6 transporter inhibitors, pilot screen, K562-ABCB6 cells, flow cytometry, validation set (AID 588550;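 active = inhibition above the screen-wide mean plus 3 SD, about 51%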;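 note: 0% = DMSO wells and 100% = benzethonium chloride 70 µM positive control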). As to conditions: K562-ABCB6 porphyrin accumulation, 1 h, at 10 µM, stronger effect = higher value.
Sequence of ATP-binding cassette sub-family B member 6 (Homo sapiens) (Q9NP58 whole entry, looked up): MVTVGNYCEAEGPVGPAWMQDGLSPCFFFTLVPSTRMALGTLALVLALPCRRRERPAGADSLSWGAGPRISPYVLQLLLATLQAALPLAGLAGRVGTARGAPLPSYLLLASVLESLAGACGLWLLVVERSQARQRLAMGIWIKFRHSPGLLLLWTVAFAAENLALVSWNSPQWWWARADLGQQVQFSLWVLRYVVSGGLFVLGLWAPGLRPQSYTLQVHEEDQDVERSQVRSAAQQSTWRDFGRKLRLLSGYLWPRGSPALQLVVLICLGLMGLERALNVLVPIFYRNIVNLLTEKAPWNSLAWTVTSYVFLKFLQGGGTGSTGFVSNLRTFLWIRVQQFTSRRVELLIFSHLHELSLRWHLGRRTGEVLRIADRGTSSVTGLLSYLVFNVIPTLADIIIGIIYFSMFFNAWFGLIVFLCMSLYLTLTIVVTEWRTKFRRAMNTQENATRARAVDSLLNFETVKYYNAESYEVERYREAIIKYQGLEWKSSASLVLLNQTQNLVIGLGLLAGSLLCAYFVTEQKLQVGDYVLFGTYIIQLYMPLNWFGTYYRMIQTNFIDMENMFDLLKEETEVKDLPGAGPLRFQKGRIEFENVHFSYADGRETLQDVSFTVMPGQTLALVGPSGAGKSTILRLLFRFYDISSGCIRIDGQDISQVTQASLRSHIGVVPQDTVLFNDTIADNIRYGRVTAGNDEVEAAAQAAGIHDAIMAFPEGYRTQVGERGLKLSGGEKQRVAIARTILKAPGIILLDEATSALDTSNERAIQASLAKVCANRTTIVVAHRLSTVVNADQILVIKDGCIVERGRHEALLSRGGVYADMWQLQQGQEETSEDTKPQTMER
Assay [11] can be described thus: promoters of myeloid differentiation in arrested cells, primary screen, cell-based, GFP/MAC1 double positive, flow cytometry, validation set (AID 588685;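 active = differentiation response of at least 50%, scaled between solvent and reference control, from cells with both markers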;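 note: compound exposure lasts four days before antibody staining and flow analysis; 0% = DMSO wells and 100% = 5 µM fulvestrant positive control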). As to conditions: ER-HoxA9 marrow cells, stronger effect = higher value, normalized: vehicle 0, fulvestrant 100.
Assay [12] can be described thus: RPL19A-GFP modulators, yeast TOR pathway, confirmation, cell-based, S. cerevisiae, flow cytometry, cherry picks, mother/daughter gates (AID 2270;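 active = GFP response below 50% of the DMSO control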). As to conditions: S. cerevisiae RPL19A-GFP strain, 3 h, at 10 µM, stronger effect = lower value, 100 = same GFP as DMSO wells.
Assay [13] in a line: LAP4-GFP expression modulators in yeast, confirmation, cell-based, cherry picks, flow cytometry, mother/daughter gates (AID 2271;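 active = GFP response above 150% of the DMSO control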;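 note: ratio of sample to DMSO plate mean so 100% equals DMSO level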). The settings on record: S. cerevisiae LAP4-GFP strain, 3 h, at 10 µM, stronger effect = higher value, 100 means same as DMSO control.
Assay [14] is described as follows: modulators of MEP2-GFP levels in yeast, confirmation, S. cerevisiae, flow cytometry GFP, cherry picks (AID 2272;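 active = GFP response above 150% of the DMSO control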;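 note: ratio of well signal to plate DMSO mean so 100% equals DMSO level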). The settings on record: S. cerevisiae MEP2-GFP strain, 3 h, at 10 µM, stronger effect = higher value.
A short description of assay [15]: AGP1-GFP expression modulators, hit retest, confirmation, cell-based, flow cytometry, S. cerevisiae, cherry picks (AID 2273).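 Note: median GFP channel fluorescence over the whole cell population gate.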 As to conditions: S. cerevisiae AGP1-GFP strain, 3 h, at 10 µM.
Assay [16] in a line: modulators of CIT2-GFP expression in yeast, confirmation, S. cerevisiae, GFP fusion, cherry picks, mother/daughter gates (AID 2274). As to conditions: S. cerevisiae CIT2-GFP strain, flow cytometry, 3 h, at 10 µM, stronger effect = higher value.
The mark [17] stands for this setting: measured here: daughter cell gate.

Structures are written as SMILES. Activity calls are given as the source filed them.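 Rule for the calls, unless noted: active = GFP response above 150% of the DMSO level; inconclusive = fewer than 70 events counted for a yeast strain; inactive = the rest.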

The text below walks through data of PubChem BioAssay.

The term inhibition denotes the change of the read-out against control, counted positive when it falls.

Sequence of Integrin beta-1 (Homo sapiens) + Integrin alpha-4 (Homo sapiens) (P05556 whole entry, looked up): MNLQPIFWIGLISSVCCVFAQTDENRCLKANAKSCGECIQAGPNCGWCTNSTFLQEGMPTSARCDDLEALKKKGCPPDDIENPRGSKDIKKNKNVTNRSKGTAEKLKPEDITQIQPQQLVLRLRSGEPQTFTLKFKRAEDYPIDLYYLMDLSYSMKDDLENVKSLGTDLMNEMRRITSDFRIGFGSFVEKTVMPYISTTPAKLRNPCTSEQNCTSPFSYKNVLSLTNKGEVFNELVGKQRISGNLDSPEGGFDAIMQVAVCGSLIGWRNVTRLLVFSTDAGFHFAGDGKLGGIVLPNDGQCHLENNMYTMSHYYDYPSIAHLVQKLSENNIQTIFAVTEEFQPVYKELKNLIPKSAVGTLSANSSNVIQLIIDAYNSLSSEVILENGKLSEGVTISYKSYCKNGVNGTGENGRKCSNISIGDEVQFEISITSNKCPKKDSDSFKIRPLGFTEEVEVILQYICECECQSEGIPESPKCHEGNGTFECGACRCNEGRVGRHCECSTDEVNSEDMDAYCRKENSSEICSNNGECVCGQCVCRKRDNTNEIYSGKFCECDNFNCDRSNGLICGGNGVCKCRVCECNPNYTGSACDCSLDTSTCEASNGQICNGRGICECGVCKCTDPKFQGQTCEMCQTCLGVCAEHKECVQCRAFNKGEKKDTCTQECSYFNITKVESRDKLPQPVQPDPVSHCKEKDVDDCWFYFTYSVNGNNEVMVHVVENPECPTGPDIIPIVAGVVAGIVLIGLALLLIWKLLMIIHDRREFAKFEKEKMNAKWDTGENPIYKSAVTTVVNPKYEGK
Sequence of Integrin beta-1 (Homo sapiens) + Integrin alpha-4 (Homo sapiens) (P13612 whole entry, looked up): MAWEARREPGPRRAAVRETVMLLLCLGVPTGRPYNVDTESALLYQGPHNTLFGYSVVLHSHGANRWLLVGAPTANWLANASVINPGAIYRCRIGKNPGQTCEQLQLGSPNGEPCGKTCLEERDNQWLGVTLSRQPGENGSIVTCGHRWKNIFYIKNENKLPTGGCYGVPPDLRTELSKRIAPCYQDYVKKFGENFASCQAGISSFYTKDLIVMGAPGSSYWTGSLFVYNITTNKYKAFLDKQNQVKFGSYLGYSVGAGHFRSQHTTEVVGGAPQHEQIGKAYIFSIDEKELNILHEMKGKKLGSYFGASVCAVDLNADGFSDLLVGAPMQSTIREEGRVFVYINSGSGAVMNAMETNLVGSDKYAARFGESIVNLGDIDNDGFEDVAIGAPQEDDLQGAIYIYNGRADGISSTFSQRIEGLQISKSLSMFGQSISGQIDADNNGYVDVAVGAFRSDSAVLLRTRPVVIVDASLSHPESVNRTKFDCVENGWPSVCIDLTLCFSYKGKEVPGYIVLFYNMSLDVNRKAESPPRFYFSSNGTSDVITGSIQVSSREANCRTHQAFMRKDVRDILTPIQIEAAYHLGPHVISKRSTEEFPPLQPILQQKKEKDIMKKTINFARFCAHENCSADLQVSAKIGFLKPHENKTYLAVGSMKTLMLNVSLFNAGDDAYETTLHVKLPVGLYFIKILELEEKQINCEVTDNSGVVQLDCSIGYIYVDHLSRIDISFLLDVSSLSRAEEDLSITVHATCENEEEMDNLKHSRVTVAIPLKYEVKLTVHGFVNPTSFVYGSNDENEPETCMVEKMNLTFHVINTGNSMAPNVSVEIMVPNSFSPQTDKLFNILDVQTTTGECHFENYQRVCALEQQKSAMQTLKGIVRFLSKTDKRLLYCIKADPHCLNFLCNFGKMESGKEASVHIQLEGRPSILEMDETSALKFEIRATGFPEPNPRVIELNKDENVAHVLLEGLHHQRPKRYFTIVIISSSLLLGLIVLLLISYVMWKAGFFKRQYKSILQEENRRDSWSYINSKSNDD

As to `Fc1cc(F)cc(NC(=S)NCCCN2CCOCC2)c1`, in assay [1], the double positive events was determined as 59.3%. Moreover, the vesicle binding response in assay [1] is 214% (inactive). In addition, the inhibition in [2] was 5.69% (inactive); in [6], -3.24% (inactive); in assay [10], 2% (inactive). Moreover, the superoxide response (% of plate) in [3] was 80.8% (inactive). Also, the aptamer binding inhibition in assay [4] was -5% (inactive). In addition, the response was -24.3% (inactive) in assay [5] and 4.35% (inactive) in assay [7]. Further, the binding (% of control) in assay [8] was 107% (inactive). The efflux inhibition (fraction of control) in assay [9] is -0.13 (inactive). In assay [11], the differentiation response was 0.92% (inactive).
With `O=C(O)CSC1CC(=O)N(c2ccc(Cl)cc2)C1=O` (configuration not stated), the GFP response vs DMSO is 93.1% (inactive) in assay [12] and 108% (inactive) in assay [14]. Further, the GFP response relative to DMSO in assay [13] is 102% (inactive). The GFP response, % of DMSO in [15] is 97.3% (inactive); in assay [16], 104% (inactive); in [16] (setting [17]), 90.5%.
In assay [1], `Cc1ccc2c(CN3CCN(Cc4ccc5c(c4)OCO5)CC3)cc(=O)oc2c1C` displayed a double positive events of 58.4%. Further, the vesicle binding response in [1] was 88.4% (inactive). Further, the inhibition in [2] was -7.79% (inactive); in assay [6], 4.85% (inactive); in assay [10], -11% (inactive). For the same compound, in assay [3], the superoxide response (% of plate) was 87.4% (inactive). Also, in assay [4], the aptamer binding inhibition is -2% (inactive). The response in assay [5] is -2.16% (inactive); in assay [7], -2.29% (inactive). Also, the binding (% of control) in assay [8] is 106% (inactive). The efflux inhibition (fraction of control) in assay [9] was -0.28 (inactive). For the same compound, the differentiation response in assay [11] was -6.03% (inactive).
With `CC(=O)Nc1cc(O)cc(O)c1`, the double positive events in assay [1] amounted to 60.5%. For the same compound, the vesicle binding response in assay [1] is 189% (inactive). The inhibition in assay [2] was 11.9% (inactive); in assay [6], 0.4% (inactive); in [10], 6% (inactive). Besides, the superoxide response (% of plate) in assay [3] was 99.3% (inactive). Further, the aptamer binding inhibition in assay [4] is -2% (inactive). Moreover, the response in assay [5] was -0.41% (inactive); in assay [7] it was -0.22% (inactive). The binding (% of control) in assay [8] was 106% (inactive). In assay [9], the efflux inhibition (fraction of control) was -0.06 (inactive). The differentiation response in assay [11] is 69.6% (active).
For the compound `CCC(=O)OCCNc1cc(Sc2nc3ccccc3s2)c2nonc2c1[N+](=O)[O-]`, the GFP response vs DMSO in assay [12] is 90.5% (inactive); in [14], 97.8% (inactive). Besides, the GFP response relative to DMSO in assay [13] was 254% (active). For the same compound, the GFP response, % of DMSO in [15] is 124% (inactive); in [16], 80.8% (inactive).
In the case of `Cc1cccc(N=c2oc3cc(O)ccc3cc2C(N)=O)c1`, the GFP response vs DMSO is 96.5% (inactive) in assay [12] and 106% (inactive) in assay [14]. For the same compound, the GFP response relative to DMSO in [13] was 100% (inactive). Moreover, the GFP response, % of DMSO in [15] was 102% (inactive); in assay [16] it was 108% (inactive); in [16] (setting [17]), 90.5%.
`N/C(=N\OC(=O)c1ccc(Cl)cc1Cl)c1ccccc1`: the GFP response vs DMSO is 98.4% (inactive) in [12] and 106% (inactive) in [14]. For the same compound, the GFP response relative to DMSO in [13] was 155% (active). Further, the GFP response, % of DMSO was 80.1% (inactive) in [15] and 151% (active) in [16].
Compound `COc1ccccc1C1(CC(=O)N2CCCCC2)CCOC(C(C)C)C1` (configuration not stated) showed a double positive events in assay [1] of 60.3%. Moreover, the vesicle binding response in [1] is 205% (inactive). Besides, the values for the inhibition in [2], in assay [6] and in assay [10] were 6.4% (inactive), -7.8% (inactive) and 6% (inactive), respectively. Also, the superoxide response (% of plate) in [3] was 97.5% (inactive). For the same compound, in assay [4], the aptamer binding inhibition was 0% (inactive). Further, the response in assay [5] was 8.83% (inactive); in assay [7], 2.05% (inactive). Moreover, the binding (% of control) in [8] was 105% (inactive). In addition, in assay [9], the efflux inhibition (fraction of control) was 0.33 (inactive). For the same compound, the differentiation response in assay [11] is 23.2% (inactive).
As to `CCOC(=O)C1C(=O)CC(C)(O)C(C(=O)OCC)C1/C=C/c1ccccc1` (configuration not stated), the double positive events in assay [1] was 61.6%. Also, in assay [1], the vesicle binding response is 115% (inactive). The inhibition in assay [2] is 2.93% (inactive); in [6], 1.5% (inactive); in assay [10], -11% (inactive). In addition, in [3], the superoxide response (% of plate) is 96.1% (inactive). Also, the aptamer binding inhibition in assay [4] is 2% (inactive). For the same compound, the response is 4.95% (inactive) in assay [5] and -0.5% (inactive) in assay [7]. The binding (% of control) in assay [8] is 102% (inactive). In addition, the efflux inhibition (fraction of control) in [9] was -0.07 (inactive). The differentiation response in assay [11] was -10.4% (inactive).
